Source: the supplement of paper PMC3334620
In all, about 33,000 sequences were measured (“E-score (-0.5 to 0.5)”: median about -0.016, highest 2% from about 0.31 on). The entries come from a sample that favours the highest values as a whole.

Molecular target: Cst6 (UniProt P40535)
Experiment: PBM E-score (8-mer binding enrichment) (E-score (-0.5 to 0.5)); higher = stronger / more preferred TF binding
Details: protein concentration: 200 nM; construct: GST-DNA-binding domain
How it was run: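 GST-tagged yeast TFs (full-length or DNA-binding domain) were made by PURExpress in vitro transcription/translation and applied at about 100-200 nM to universal all-10-mer Agilent arrays. The arrays were made double-stranded by primer extension, on fresh or once-stripped slides. Bound protein was detected with fluorescent anti-GST, and scans were normalised with masliner. Each ungapped eight-base word, pooled with its reverse complement, received an E-score (modified Wilcoxon-Mann-Whitney statistic) from the Universal PBM Analysis Suite.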

Sequence of UniProt P40535 (P40535 whole entry): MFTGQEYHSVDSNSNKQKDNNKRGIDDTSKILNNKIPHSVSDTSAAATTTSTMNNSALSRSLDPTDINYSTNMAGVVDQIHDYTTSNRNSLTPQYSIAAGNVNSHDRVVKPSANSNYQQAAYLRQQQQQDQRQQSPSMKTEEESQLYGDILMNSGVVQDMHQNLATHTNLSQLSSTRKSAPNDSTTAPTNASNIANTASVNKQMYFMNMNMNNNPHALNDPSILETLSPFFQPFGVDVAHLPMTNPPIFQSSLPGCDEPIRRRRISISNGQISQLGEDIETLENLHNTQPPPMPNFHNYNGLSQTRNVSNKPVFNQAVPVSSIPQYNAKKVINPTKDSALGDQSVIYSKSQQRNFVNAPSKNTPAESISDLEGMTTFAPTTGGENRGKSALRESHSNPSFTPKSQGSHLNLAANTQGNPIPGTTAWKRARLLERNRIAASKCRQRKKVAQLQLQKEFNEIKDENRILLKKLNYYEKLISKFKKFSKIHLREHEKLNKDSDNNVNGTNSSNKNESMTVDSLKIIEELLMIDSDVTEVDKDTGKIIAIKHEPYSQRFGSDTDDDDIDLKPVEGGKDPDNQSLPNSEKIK

Row | Sequence | PBM E-score
1 | AGATGACG | 0.473
2 | ATTTGACA | 0.173
3 | ATCGGCTA | -0.138
4 | AATGTAAA | 0.258
5 | CGGCACGC | 0.0275
6 | GGTAGGCA | -0.184
7 | ATTTTTAA | 0.293
8 | CTAATGGA | -0.085
9 | TACCGACA | 0.075
10 | GGACCTAA | -0.105
11 | GTTACGAA | 0.16
12 | CAGACGTC | 0.113
13 | ATATGTCC | 0.121
14 | ATAGCCAA | 0.0258
15 | ATTTTTTA | 0.325
16 | CCGGCTCG | -0.128
17 | GAAATTAA | 0.334
18 | AACAATAC | 0.156
19 | AATAATAT | 0.305
20 | CGTATGAG | 0.133
21 | ATCGTCAC | 0.401
22 | AAACGTAA | 0.365
23 | ATAATCAT | 0.344
24 | GCATGTCA | 0.287
25 | CTTCCATC | -0.0839

Row | Sequence | PBM E-score
26 | AAGAGTGT | 0.0413
27 | GATGGCCC | -0.106
28 | GTTACGGA | 0.11
29 | CATGATGC | 0.28
30 | CCGTAAAC | 0.0456
31 | GACTATCA | -0.104
32 | CGTGCGGC | 0.321
33 | TATGTCAA | 0.378
34 | AACGTCAG | 0.371
35 | ATATATTA | 0.336
36 | CCGCCGTC | 0.206
37 | GACACCAC | -0.0664
38 | ATTCCATC | 0.199
39 | GGACATAA | 0.0407
40 | CACGCATA | -0.215
41 | ACAGGGCG | 0.0932
42 | AATGTCGT | 0.195
43 | AAATTCGC | 0.211
44 | ACATCATG | 0.409
45 | AGTAAGGA | -0.0515
46 | ACTATATC | 0.128
47 | GGGATGAC | 0.221
48 | CCTACGTC | 0.305
49 | AAATCATA | 0.275
50 | ATCCCGTG | 0.0123

Row | Sequence | PBM E-score
51 | CGACGTCA | 0.491
52 | GAAGAACA | 0.131
53 | TAGTGCCA | -0.123
54 | GTCTCCCA | -0.244
55 | AATTATGT | 0.304
56 | CGTGATGA | 0.297
57 | ATTTTATG | 0.248
58 | CACTTACC | 0.0685
59 | AGCCGCAC | 0.188
60 | ATAACGAA | 0.217
61 | TTCATCAA | 0.151
62 | GCGGCGCC | 0.376
63 | AGACGTTA | 0.0355
64 | AAATTACT | 0.222
65 | ATGTCATA | 0.442
66 | CTTCGATA | 0.178
67 | ATGCCTCA | 0.11
68 | ATTGATGA | 0.296
69 | ATTTTTAC | 0.201
70 | CCTGACGA | 0.182
71 | GTCATGAA | 0.268
72 | CCATGACG | 0.457
73 | CCATTGCC | 0.0353
74 | ACGTGACA | 0.248
75 | CGCCCCAA | 0.0361

Row | Sequence | PBM E-score
76 | AATCACTA | 0.159
77 | ACGTTACC | 0.179
78 | ACGTATAC | 0.307
79 | ATATAATA | 0.31
80 | ACGTCAGA | 0.464
81 | GTATATTA | 0.261
82 | CTAATGAC | 0.252
83 | AGCGGTCC | -0.134
84 | ATTGATGC | 0.262
85 | ACGACAGA | -0.00441
86 | ACAATTAA | 0.319
87 | ACAGGAAG | -0.0175
88 | GATATGAC | 0.273
89 | AGTTGCTG | -0.0492
90 | ACCAACTC | -0.0108
91 | AAATATTA | 0.286
92 | CTCATGAA | 0.158
93 | GATATTAC | 0.352
94 | AAGGGAAT | 0.112
95 | CAGGGAAG | -0.244
96 | CATACGTC | 0.405
97 | AAGCACGT | 0.0741
98 | CTTATGAC | 0.368
99 | ATTACGCC | 0.254
100 | AAGGATGA | 0.0593

Row | Sequence | PBM E-score
101 | CCGCTTGA | 0.0541
102 | ATGACACG | 0.256
103 | CAAAGCGA | -0.0448
104 | AAACAGGA | 0.0722
105 | CGAATTAG | 0.0675
106 | ATGTCATG | 0.425
107 | ATCGGCAT | 0.23
108 | GTCATATA | 0.377
109 | TGACCTCA | 0.45
110 | GTGCTATA | 0.0846
111 | ACGCGGCT | 0.248
112 | ACAATAGC | -0.178
113 | ATCCATTG | 0.0328
114 | AAATTATT | 0.314
115 | GCCGGAGC | -0.249
116 | TTATTAAA | 0.264
117 | AGGCGAAT | 0.0491
118 | AGATGACC | 0.0152
119 | GGCAGGCC | -0.332
120 | AGTATATA | 0.348
121 | GCATGACA | 0.288
122 | TCAGGAAA | 0.053
123 | GATGATCA | 0.171
124 | ACCGAGGG | -0.446
125 | CTAAAAAA | 0.273

Row | Sequence | PBM E-score
126 | ACTGATGA | 0.173
127 | AAACGCCA | 0.18
128 | CCATTCTA | -0.0992
129 | CTCGTCAA | 0.0507
130 | CACGCCGC | 0.0528
131 | ATTGTTAG | 0.129
132 | ACGTCACT | 0.495
133 | CCGTCACC | 0.411
134 | AGTCATTC | 0.0571
135 | AAGCGATG | -0.134
136 | AACTGCCG | 0.114
137 | ATAATCTA | 0.0831
138 | CATACGGC | 0.321
139 | AGACATAA | 0.0351
140 | ACAAGAAA | 0.237
141 | AATTATCG | 0.316
142 | CGAACGAA | 0.0744
143 | GACCTAAC | 0.0894
144 | GACGTGAA | 0.142
145 | CCAAGCGA | -0.309
146 | AGGACGTG | -0.088
147 | ACTCCAGT | -0.162
148 | CCCGTATA | -0.0644
149 | GGGCCTGA | -0.239
150 | AATTGCGG | -0.0187

Row | Sequence | PBM E-score
151 | ACTGGGCA | -0.16
152 | CTACGTAC | 0.00059
153 | AATATGAC | 0.35
154 | ACATCATC | 0.462
155 | ACATCACG | 0.303
156 | AGGCCGTA | 0.0502
157 | GTGACGAA | 0.454
158 | CATGTAAC | 0.014
159 | GACGAGAA | 0.242
160 | CTTGAAAA | 0.216
161 | AACAATCA | 0.287
162 | ATCATTGG | 0.194
163 | AAATGACT | 0.0956
164 | ATTGGCAG | -0.165
165 | CTACGGCA | 0.283
166 | ATGACATG | 0.351
167 | CATTGTCC | -0.0804
168 | ATCGATAC | 0.171
169 | GTGTAATA | 0.214
170 | ATAGATGG | -0.129
171 | CGACCTAA | 0.11
172 | CATTATCG | 0.0831
173 | AAGTAACG | 0.0219
